Nine compounds from PubChem BioAssay can be followed below.

Activity calls are given as the source filed them.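 How the source made its calls, unless noted: active means visually confirmed hit in the image check and inhibition above 20%; inconclusive means visually confirmed hit but inhibition not above 20%; inactive means no visual hit in the image check.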

Assay [1] is described as follows: inhibitors of TNFa-induced NFkB p65 translocation, primary screen, imaging, HUVEC, MLSMR starter and 10KST1 sets (AID 438;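 active means inhibition above 20% together with a positive visual image hit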;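 further: compound added about 3h40 before a 20 min TNFalpha stimulation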;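 on inhibition: signal is the nuclear over cytoplasmic p65 intensity ratio per well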). Particulars: HUVEC TNFa-induced p65 nuclear translocation; cell count: measured here: nuclei count (cytotoxicity indicator), at 2.08 µM; inhibition: at 2 µM, stronger effect = higher value, 0% TNFa-plus-vehicle, 100% no-TNFa wells.
Assay [2] is described as follows: inhibitors of mutant huntingtin aggregation, primary screen, imaging, exon1htt(103Q)mCFP cells, high-content imaging (AID 483;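 active means visual image review flags a hit and inhibition of aggregation exceeds 20%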;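 further: compound exposure lasted 3 days before fixation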;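 on nuclei count: percent of the per-plate median nuclei count of sample wells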). Particulars: exon1htt(103Q)mCFP cell line, aggregate imaging, at 2 µM; inhibition of aggregation: stronger effect = higher value; nuclei count: measured here: cell count, toxicity.
Assay [3] in a line: inhibitors of E-selectin induction by TNFa, primary screen, imaging, HUVEC, immunofluorescence, MLSMR starter and 10KST1 sets (AID 487).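 On inhibition: signal is fraction of cell area covered by stained E-selectin grains.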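 On nuclei count: 100% = median nuclei count of all wells on the same plate.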 Particulars: HUVEC TNFalpha-induced E-selectin immunofluorescence imaging, at 2 µM; inhibition: stronger effect = higher value; nuclei count: measured here: cell number, toxicity.
The target in assay [4] is Voltage-gated potassium channel subunit beta-2 (Rattus norvegicus) (UniProt P62483). Put plainly: KvBeta enzyme negative modulators, primary screen, biochemical, NADPH fluorescence (AID 622;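 active means fluorescence slope higher than the sample average by over 3 SD, cut at about -0.22 in these data, passing the limit was not always enough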;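 further: slope of raw intensity against log time taken from 70 to 1610 s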). The note with it: recombinant KvBeta, 4-cyanobenzaldehyde reduction, at 10 µM, stronger effect = higher value.
Assay [5] has the same target. In words: KvBeta positive modulators, primary screen, biochemical, NADPH fluorescence (AID 623;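 active means NADPH fluorescence slope more negative than the mean of all samples by about 3 SD, 99.7% confidence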;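 further: fluorescence intensity change per second fitted from 20 to 320 s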). Particulars: Recombinant KvBeta, NADPH fluorescence decrease slope, 10 min; at 10 µM; stronger effect = lower value.
The target in assay [6] is Alpha-2C adrenergic receptor (Homo sapiens) (UniProt P18825). In words: modulators of alpha2C/GIRK thallium flux, primary screen, cell-based, HEK293 alpha2C/GIRK1/2 (AID 624;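 active means fluorescence slope after compound addition differing from the mean of all screened samples at 99.7% confidence, in either direction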;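 further: slope of fluorescence ratio to pre-addition baseline per second over 15 to 24 s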). The note with it: thallium flux BTC fluorescence, at 10 µM, actives lie on both sides.
Assay [7] in a line: inhibitors of Sendai virus-induced IRF3 signaling, primary screen, TLR/RLR signaling modifier project, cell-based, Sendai virus stimulus, luciferase, 10K MLSCN set (AID 602276;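 active means inhibition at or above 50% at 10 µM; inactive means inhibition below 50%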;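 further: firefly luciferase from ISG56 promoter only with Renilla not read in this screen; 0% = Sendai virus plus DMSO and 100% = medium plus DMSO without virus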). The note with it: HEK293 RL24 IRF3 luciferase reporter, at 10 µM, stronger effect = higher value.
The nature of assay [8]: inhibitors of poly I:C-induced TLR3 signaling, primary screen, cell-based, poly I:C stimulus, luciferase, 10K MLSCN set (AID 602277;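 active means inhibition of the reporter signal at or above 50%; inactive means inhibition below 50%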). The note with it: HEK293-TLR3 RL24 IRF3 luciferase reporter, at 10 µM, stronger effect = higher value.

Chain of Alpha-2C adrenergic receptor (Homo sapiens) (P18825 whole entry, looked up): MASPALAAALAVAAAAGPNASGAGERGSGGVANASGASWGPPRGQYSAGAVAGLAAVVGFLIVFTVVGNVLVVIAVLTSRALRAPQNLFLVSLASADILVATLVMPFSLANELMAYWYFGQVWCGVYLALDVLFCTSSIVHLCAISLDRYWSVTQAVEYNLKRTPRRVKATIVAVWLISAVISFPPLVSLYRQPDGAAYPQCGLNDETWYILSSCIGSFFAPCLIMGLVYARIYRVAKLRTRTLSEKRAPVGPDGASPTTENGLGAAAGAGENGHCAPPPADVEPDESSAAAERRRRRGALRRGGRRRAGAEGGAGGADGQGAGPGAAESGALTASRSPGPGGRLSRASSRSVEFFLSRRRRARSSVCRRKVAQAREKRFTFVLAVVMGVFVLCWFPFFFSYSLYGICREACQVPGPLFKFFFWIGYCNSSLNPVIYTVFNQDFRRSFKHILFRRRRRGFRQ
Chain of Voltage-gated potassium channel subunit beta-2 (Rattus norvegicus) (P62483 whole entry, looked up): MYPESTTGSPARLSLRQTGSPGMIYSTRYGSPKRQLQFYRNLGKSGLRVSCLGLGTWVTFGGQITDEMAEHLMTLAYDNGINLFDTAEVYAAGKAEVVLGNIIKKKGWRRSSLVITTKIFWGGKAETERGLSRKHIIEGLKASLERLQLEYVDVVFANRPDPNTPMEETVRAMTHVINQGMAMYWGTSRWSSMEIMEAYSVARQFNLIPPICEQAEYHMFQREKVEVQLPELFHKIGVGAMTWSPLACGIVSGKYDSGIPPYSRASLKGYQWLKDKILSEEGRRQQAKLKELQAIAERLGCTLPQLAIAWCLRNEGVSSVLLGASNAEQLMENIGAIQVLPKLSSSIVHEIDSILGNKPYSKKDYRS

As for `COC(=O)CN(c1ccc(OC)cc1)S(=O)(=O)c1ccc(OC)c(OC)c1`, in assay [1], the cell count amounted to 669. Also, the inhibition was -4.7% (inactive) in assay [1], -81.3% (inactive) in assay [3], 10.6% (inactive) in assay [7] and 23.4% (inactive) in assay [8]. Moreover, the inhibition of aggregation in assay [2] was -13% (inactive). In addition, the nuclei count in assay [2] came to 106%; in assay [3], 139%. In addition, in assay [4], the fluorescence slope was -0.463 (inactive). Moreover, the NADPH fluorescence slope in assay [5] was -0.000101 (inactive). For the same compound, in assay [6], the slope was 0.00514 (inactive).

As for `O=S(=O)(Nc1ccc(Cc2ccncc2)cc1)N1CCCC1`, in assay [1], the cell count was 848. Moreover, the inhibition in assay [1] was -3.6% (inactive); in assay [3] it was -102% (inactive); in assay [7] it was 1.91% (inactive); in assay [8], 2.2% (inactive). Also, the inhibition of aggregation in assay [2] was -0.2% (inactive). The nuclei count in assay [2] came to 111%; in assay [3], 130%. The fluorescence slope in assay [4] was -0.52 (inactive). For the same compound, the NADPH fluorescence slope in assay [5] is 1.2e-05 (inactive). Further, the slope in assay [6] was 0.00557 (inactive).

For the compound `Cc1occc1-c1nnc(SCC(=O)N2CCc3ccccc32)o1`, the cell count in assay [1] is 679. Moreover, the inhibition in assay [1] was -1.9% (inactive); in assay [3] it was -7.2% (inactive); in assay [7], 5.8% (inactive); in assay [8], 5.93% (inactive). Also, the inhibition of aggregation in assay [2] was 2.9% (inactive). The figures for the nuclei count in assay [2] and in assay [3] were 73.2% and 106%, respectively. In addition, the fluorescence slope in assay [4] is -0.478 (inactive). Besides, the NADPH fluorescence slope in assay [5] was 2.9e-05 (inactive). Further, the slope in assay [6] was 0.00881 (inactive).

On to `COC(=O)c1ccc2c(c1)C(=O)N(C1CCCCC1)C2=O`, for which the cell count in assay [1] was determined as 338. Besides, the inhibition in assay [1] was 2.1% (inactive); in assay [3], -9.6% (inactive); in assay [7] it was 14.7% (inactive); in assay [8], 13.8% (inactive). Besides, the inhibition of aggregation in assay [2] is -2.4% (inactive). Also, the nuclei count came out at 107% in assay [2] and 96.9% in assay [3]. The fluorescence slope in assay [4] was -0.443 (inactive). Besides, the NADPH fluorescence slope in assay [5] was -3.4e-05 (inactive). In assay [6], the slope is 0.00524 (inactive).

In the case of `COC(=O)c1sccc1NC(=O)c1csc(C)c1`, the cell count in assay [1] was 406. The inhibition in assay [1] is -5.4% (inactive); in assay [3] it was -42.1% (inactive); in assay [7] it was 18.7% (inactive); in assay [8], 36.8% (inactive). Besides, in assay [2], the inhibition of aggregation was 0.6% (inactive). For the same compound, the figures for the nuclei count in assay [2] and in assay [3] were 88% and 123%, respectively. In addition, the fluorescence slope in assay [4] is -0.384 (inactive). For the same compound, in assay [5], the NADPH fluorescence slope was -0.000107 (inactive). Further, the slope in assay [6] was 0.00657 (inactive).

`C#CCNc1c(C)c(C)nc2ncnn12`: the cell count in assay [1] worked out at 306. The inhibition was -9.4% (inactive) in assay [1], -44.2% (inactive) in assay [3], 14.5% (inactive) in assay [7] and 9.86% (inactive) in assay [8]. In addition, the inhibition of aggregation in assay [2] is 32.2% (inactive). Also, the nuclei count came out at 86.1% in assay [2] and 89.3% in assay [3]. Also, in assay [4], the fluorescence slope was -0.592 (inactive). The NADPH fluorescence slope in assay [5] is -3.6e-05 (inactive). Moreover, the slope in assay [6] was 0.00371 (inactive).

Consider `Cc1nnc(NCCc2ccccc2)n(N)c1=O`, for which, in assay [1], the cell count came out at 806. In addition, the inhibition is -5.5% (inactive) in assay [1], -35% (inactive) in assay [3], 2.54% (inactive) in assay [7] and 5.29% (inactive) in assay [8]. In addition, the inhibition of aggregation in assay [2] was -21.2% (inactive). Also, the nuclei count turned out to be 106% in assay [2] and 121% in assay [3]. For the same compound, the fluorescence slope in assay [4] was -0.514 (inactive). Besides, the NADPH fluorescence slope in assay [5] is 4.9e-06 (inactive). In assay [6], the slope is 0.00506 (inactive).

Turning to `Cc1cc(C)c(NC(=O)Cn2cc3c(n2)CCCC3)c(C)c1`, the cell count in assay [1] is 738. Moreover, the inhibition in assay [1] is -7.9% (inactive); in assay [3], -1.2% (inactive); in assay [7], 26.1% (inactive); in assay [8] it was 11.6% (inactive). In assay [2], the inhibition of aggregation is -4.1% (inactive). For the same compound, the results for the nuclei count in assay [2] and in assay [3] were 76.3% and 110%, respectively. Moreover, the fluorescence slope in assay [4] is -0.515 (inactive). The NADPH fluorescence slope in assay [5] is -2e-05 (inactive). The slope in assay [6] was 0.00662 (inactive).

Regarding `CCN(CC)S(=O)(=O)c1ccc(NC2c3ccccc3C(=O)N2CCN2CCOCC2)cc1` (centres undefined), the cell count in assay [1] amounted to 534. Also, the inhibition is -12.6% (inactive) in assay [1], -147% (inactive) in assay [3], 4.22% (inactive) in assay [7] and 10.7% (inactive) in assay [8]. For the same compound, the inhibition of aggregation in assay [2] was 24.2% (inactive). Moreover, the nuclei count was 95.3% in assay [2] and 128% in assay [3]. For the same compound, the fluorescence slope in assay [4] was -0.611 (inactive). Moreover, the NADPH fluorescence slope in assay [5] was 1.3e-05 (inactive). Further, the slope in assay [6] was 0.00571 (inactive).

By inhibition is commonly meant the relative decrease from the control value, in per cent.
